According to PubChem BioAssay (NCATS):
Records with an inconclusive call do not appear. A number with no mark means an inactive call. Active and inactive are the calls of the source. Calls come from the whole dose curve; as a rule, active = well fitted activation curve with a large enough effect; inconclusive = small, poorly fitted or top-dose-only effect; inactive = flat fitted curve, though single readings scatter.

assay: Primary redox qHTS assay for identification of artifact compounds. (AID 1845223); settings: Amplex Red/HRP redox cycling with DTT, fluorescence; series mostly up to 53.8 µM; redox activity (% of DA3003): at the top concentration
Excerpt: PI: Alexander Tropsha Ph.D.
UNC Eshelman School of Pharmacy
University of North Carolina, Chapel Hill, North Carolina
Hits from high-throughput screening (HTS) of chemical libraries are often false positives due to their interference with the assay detection technology. In response to this problem, we generated the largest publicly available library of chemical liabilities and developed a free webtool to predict HTS artifacts, both of which are described herein. More specifically, we generated, curated, and integrated HTS datasets for thiol reactivity, redox activity, and luciferase (firefly and nano) activity. Using these curated datasets, we developed and validated several Quantitative Structure-Interference Relationship (QSIR) models to predict nuisance behavior. […] These models were employed for virtual profiling of the National Center for Advancing Translational Science's (NCATS) in-house library, and 256 compounds for each assay were selected for the experimental validation of nuisance behavior. The BA for these external predictions ranged from 58 to 78% for compounds within the applicability domains of the models. […] The models developed in this study, along with aggregation models previously developed by our group (SCAM Detective) were implemented in "Liability Predictor," an online tool which may be used as part of chemical library design or for triaging HTS hits. Both the models and the curated datasets are publicly available at https://liability.mml.unc.edu/.
SEQUENCE No. (e.g., 1, 2, 3, etc.); […] (e.g., Cells, Incubation, Reagent, etc.); VALUE; DESCRIPTION.
1; Reagent; 3 uL; Amplex Red and HRP mixture.
2; Compounds and control; 16 nL; Kalypsis pin tool (Wako USA) equipped with a 1536-well pin head. […]
6; Detection; Fluorescence, ViewLux microplate reader, 525 nm excitation, 598 nm emission.
NOTES (numbers refer to Sequence numbers above)
1. 3 uL of a mixture containing Amplex Red (25 uM final concentration) and horseradish peroxidase (HRP; 250 mU/mL final concentration) in assay buffer (HBSS) was dispensed into all wells of a 1536-well assay plate (solid-bottom black plate; Greiner Bio One, Monroe, NC).
2. A Wako Pin-tool (Wako Automation, Richmond, VA) was used to transfer 16 nL of compounds (consisting of 7-plates in qHTS format, final concentration range 18.3 nM to 114 uM) or control DA3003 (final concentration range 1.22 nM to 40 uM).
3. 15 min. incubation at room temperature protected from light.
4. 1 uL of DTT (prepared fresh; final concentration 250 uM) was dispensed for a final assay volume of 4 uL.
5. Plates were centrifuged (121xg, 15 seconds) and incubated for 30 minutes at room temperature protected from light.
6. Samples were read for fluorescence (Ex/Em = 525(20)/598(25) nm) on a ViewLux CCD imager (PerkinElmer). Data were normalized to DMSO (0% activity) and DA3003 (10 uM final concentration; 100% activity) and the resulting percent inhibition data were fitted to a 4-parameter Hill equation using NCATS in-house software.
Potency is the fitted concentration of half-maximal effect.

| Compound | redox activity (% of DA3003) | Potency |
| --- | --- | --- |
| CCCCC(=O)N(Cc1ccc(-c2ccccc2-c2nn[nH]n2)cc1)C(C(=O)O)C(C)C (stereo not given) | 1.09% | – |
| O=C(CCCCCCC(=O)Nc1ccc(C2OC(CSc3nc(-c4ccccc4)c(-c4ccccc4)o3)CC(c3ccc(CO)cc3)O2)cc1)NO (stereo not given) | 7.41% | – |
| COc1c(N2CC3CCCNC3C2)c(F)cc2c(=O)c(C(=O)O)cn(C3CC3)c12 (stereo not given) | -0.802% | – |
| CC1CCC(n2c3cnccc3c3cnc(Nc4ccc5c(n4)CCN(C(=O)CO)C5)nc32)CC1 (stereo not given) | -0.592% | – |
| COc1ccc2c3ccnc4ccc(=O)n(c2c1)c43 | -6.63% | – |
| COc1cc2ncnc(Nc3ccc(Oc4ccccc4)cc3)c2cc1OC | -3.02% | – |
| O=C(Nc1ccc(F)cc1)N1CCc2ccccc2C1c1ccc(C(F)(F)F)cc1 (stereo not given) | -5.2% | – |
| COc1cc2ncnc(Oc3cccc(NC(=O)Nc4cc(C(C)(C)C(F)(F)F)on4)c3)c2cc1OC | -10.4% | – |
| COc1cc(-c2cc(-c3cccc(O)c3)cnc2N)cc(OC)c1OC | -11% | – |
| CCCCn1ccc(N2CCC(c3ccccc3)CC2)c(Cl)c1=O | 6.45% | – |
| Cc1ccc(C2(COC(=O)C(C)C)CO2)c(OC(=O)C(C)C)c1 (stereo not given) | -13.3% | – |
| Cc1ccc2c(Nc3ccc(Cl)cc3)nccc2c1Nc1ncccc1-c1ncnc2nc[nH]c12 | -9.7% | – |
| CCOC(=O)c1cccc(CNc2ccc(N(C)C(=O)Nc3ccccc3)cc2)c1 | – | 23.8 µM (active) |
| Clc1ccccc1CNCC1CCC(CNCc2ccccc2Cl)CC1 (stereo not given) | 8.78% | – |
| OCC(Cc1ccccc1)Nc1nc(Oc2ccc3c(c2)CCC3)nc2c1ncn2Cc1ccc(-c2ccccc2)cc1 (stereo not given) | -1.02% | – |
| FC(F)(F)c1ccc(CNc2ccc(Cc3c[nH]c4ncccc34)cn2)cc1 | -4.35% | – |
| CCCCc1nc(C)c(CC(=S)N(C)C)c(=O)n1Cc1ccc(-c2ccccc2-c2nn[nH]n2)cc1 | 6.11% | – |
| COc1cccc(NC[C@@H](O)Cn2c3ccc(Br)cc3c3cc(Br)ccc32)c1 | -1.84% | – |
| CNCc1ccc(C)c(NC(=O)c2ccc(Nc3nc(-c4ccccc4)c4ccccc4n3)cc2)c1 | -0.554% | – |
| NC(=Nc1ccc(CCNCc2cccc(Cl)c2)cc1)c1cccs1 | -4.7% | – |

| Compound | redox activity (% of DA3003) | Potency |
| --- | --- | --- |
| C[C@@H](CN1CCC(n2c(=O)[nH]c3cc(Cl)ccc32)CC1)NC(=O)c1ccc2ccccc2c1 | 11.2% | – |
| C=C1C(=O)O[C@@H]2/C=C(/C)CC3C=C(C[C@H](OC(=O)/C(C)=C\C)[C@@H]12)C(=O)O3 (stereo not given in full) | 7.87% | – |
| Cc1cc(C)c(-c2csc(NC(=O)c3ccccc3)n2)c(C)c1 | -5.04% | – |
| COc1ccc(-c2cc(C(O)C3CCCCN3)c3ccccc3n2)cc1 (stereo not given) | -1.34% | – |
| OC(CNCCc1c[nH]c2ccccc12)Cn1c2ccccc2c2ccccc21 (stereo not given) | -4.95% | – |
| COc1cc(-c2cc(-c3ccc(N4CCNCC4)cc3)cnc2C)cc(OC)c1OC | -6.19% | – |
| COc1ccccc1-c1cc(Nc2cccc(CS(N)(=O)=O)c2)ncn1 | -6.15% | – |
| C=C1C(=O)O[C@@H]2[C@H]1[C@H](O)C[C@]1(C)[C@@H](O)CC=C(C)[C@@H]21 | -3.16% | – |
| COc1ccc(NC(=O)N2CCc3c2ccc2ccccc32)cc1N1CCN(C)CC1 | 3.84% | – |
| CCN1CCC[C@@H]1CNC(=O)c1ccc2c(c1)NC(=O)/C(=C/c1ccccc1F)S2 | 5.36% | – |
| CN(C)CC(=O)Nc1ccc2[nH]c(=O)c3ccccc3c2c1 | -4.42% | – |
| O=C(c1ccc(F)c(F)c1Nc1ccc(I)cc1F)N1CC(O)([C@@H]2CCCCN2)C1 | 14.7% | – |
| N#Cc1c[nH]c2c(C(=O)N3CCN(CCc4ccc(F)cc4)CC3)cccc12 | 11.3% | – |
| CC1OC2O[C@H]3[C@@H](OCC(O)[C@H]3O)OC(=O)C34CCC(C)(C)CC3C3=CCC5C6(C)CC(O)C(OC7OC(CO)C(O)C(O)C7O[C@@H]7OC[C@H](OC(=O)CC(C)(O)CC(=O)OC1C(OC1OCC(O)C(O)C1O)C2O)[C@@H](O)[C@H]7O)C(C)(CO)C6CCC5(C)C3(C)CC4 (stereo not given in full) | 11.8% [at 25.6 µM] | – |
| CN(CCCNC(=O)c1ccc2nc3c(c(Cl)c2c1)CCCC3)Cc1ccccc1 | -0.834% | – |
| COc1cc(N2CCN(C(C)=O)CC2)ccc1Nc1ncc(Cl)c(Nc2ccc(N3CCN(C(C)=O)CC3)cc2OC)n1 | -2.23% | – |
| CCOC(=O)CCC(=O)O[C@H]1[C@H](O[C@@H]2[C@@H](C)[C@H](O[C@H]3C[C@@](C)(OC)[C@@H](O)[C@H](C)O3)[C@@H](C)C(=O)O[C@H](CC)[C@@](C)(O)[C@H](O)[C@@H](C)C(=O)[C@H](C)CC2(C)O)O[C@H](C)C[C@@H]1N(C)C (stereo not given in full) | 14.3% | – |
| COc1ccc(Cl)cc1[C@@]1(F)C(=O)Nc2cc(C(F)(F)F)ccc21 | -0.746% | – |
| CC[C@@H](C)[C@H]1C(=O)O[C@H](C(C)C)C(=O)N(C)[C@@H](C(C)C)C(=O)O[C@H](C(C)C)C(=O)N(C)[C@@H](C(C)C)C(=O)O[C@H](CC(C)C)C(=O)N1C | 2.6% [at 25.6 µM] | – |
| COc1ccc(-c2nc(-c3cc(C(F)(F)F)cc(C(F)(F)F)c3)n(Cc3ccc(C(N)=O)cc3)c2-c2ccc(OC)cc2)cc1 | -0.341% | – |
